The list is not random: actives were taken first. Their share in the collection is about 0.51%.
FMDV antiviral: antivirals against foot and mouth disease virus. AID 1745856. Potency, µM (titrated, usually from 57.5 µM), without a hit: top-dose activity change, negative = inhibition, usual class: inhibitors. 120,000 compounds, 0.23% hits. FMDV antiviral cell assay, firefly luciferase signal; further: nearly all actives have a fitted effect of over 60% in size
FMDV RLuc: FMDV antiviral activity by Renilla signal | AID 1745857 | Potency, µM (top dose mostly 57.5 µM), without a hit: top-dose activity change, negative = inhibition, most hits filed as inhibitors | FMDV replicon cells, Renilla luciferase signal | 120,000 compounds, 0.32% hits; further: nearly all actives have a fitted effect of over 55% in size
The depositor's hits bear a star; ? = inconclusive; [ ] = another dose, or the depositor's remark. The call rests on the fitted dose curve. On the % scale 0 is the no-effect control and ±100 the full control effect; potency means the concentration at half of the fitted maximal effect.

SMILES	FMDV antiviral	FMDV RLuc
Cc1ccc2nc(C)c(C(=O)N3CCN(Cc4ccccc4C)CC3)cc2c1	15.8µM*	15.8µM*
O=C(CSCc1coc(-c2ccc(Cl)cc2)n1)N1CCCCC1	-13.2%	20µM*
O=C(O)c1ccc(C2SCCCS2)cc1	0.0%	-1.0%[1.06 µM]
COc1cc(C(=O)Nc2c(NCC3CCCCC3)c3ccccc3oc2=O)cc(OC)c1OC	-1.2%	-3.6%
O=C(Nc1nc(-c2ccc(Cl)cc2)cs1)c1ccc(CN2CCOCC2)cc1	14.1µM*	?
Cc1ccccc1C(=O)N1CCN(c2ccc(NC(=O)c3ccc4c(c3)OCCO4)cc2)CC1	?	15.8µM*
C(#CCN1CCOCC1)CC(c1ccccc1)c1ccccc1	11.3%	9.8%
COc1ccccc1OCCn1cc(C(=O)C2CC2)c2ccccc21	3.1%	-12.3%
Cc1cc(C)cc(NC(=O)Cn2c(=O)oc3cc(S(=O)(=O)N4CCCC4)ccc32)c1	0.0%	-1.3%
CCc1ccc(NC(=O)CSc2nc3c(=O)[nH]cnc3n2-c2ccc(C)cc2)cc1	34.6%	80.1%
CCOc1cc(OCC)cc(C(=O)Nc2ccc(N3CCN(C(=O)c4ccccc4C)CC3)cc2)c1	-6.9%	-6.7%
N#Cc1nc(-c2cccc3ccccc23)oc1NCCCN1CCOCC1	0.0%	-6.7%
CCCSc1ncc(Cl)c(C(=O)N(Cc2ccc(Cl)cc2)Cc2ccco2)n1	-0.8%	0.4%
O=C(Nc1cccc(S(=O)(=O)N2CCOCC2)c1)c1ccc(OCc2cn3ccccc3n2)cc1	31.6µM*	?
O=C1COc2ccc(C(=O)COC(=O)c3ccc(Cl)cc3Cl)cc2N1	-15.5%	-12.3%
O=C(NCCC(c1ccccc1)c1ccccc1)c1ccc2ccccc2n1	24.3%	13.9%
CC(C)c1nnc(NC(=O)Cn2ccc3ccc(Cl)cc32)s1	15.8%	4.0%
O=C(Nc1ccc2ccccc2n1)c1ccc(S(=O)(=O)NC2CC2)cc1	-2.3%	-3.8%
CNC(=O)c1ccc2c(c1)NC(=O)CCS2	9.5%	-1.3%[1.06 µM]
O=C(O)c1cccc(COc2cc(Cl)ccc2Cl)c1	?	11.2%
CCCCS(=O)(=O)c1oc(-c2cccs2)nc1S(=O)(=O)c1ccc(F)cc1	28.2µM*	-4.8%
CCS(=O)(=O)N1CCc2ccc(NC(=O)Nc3ccc(C)c(C)c3)cc21	?	4.47µM*
N#Cc1c(NC(=O)c2ccnn2C(F)F)sc2c1CCC2	?	3.16µM*
COc1ccc(CNC(=O)Cn2c(=O)oc3cc(S(=O)(=O)N4CCCC4)ccc32)cc1	16.5%	-7.7%
O=C(Nc1ccc2nsnc2c1)c1cc(=O)c2ccccc2o1	24.5%	-3.6%
SMILES	FMDV antiviral	FMDV RLuc
CNC(=O)c1ccc(CNC(=O)Cc2cn(C)c3ccccc23)cc1	18.0%	16.1%
Cc1c(Cl)ccc(S(=O)(=O)N2CCC(C(=O)O)CC2)c1Cl	7.2%	0.3%
CCOC(=O)CCc1c(C)c2ccc(OCC(=O)C(C)(C)C)c(C)c2oc1=O	2.82µM*	17.8%
N#Cc1c(NC(=O)c2cc(=O)c3ccccc3o2)sc2c1CCCC2	137.8%	0.8%
COc1cc(/C=c2\s/c(=C/C(=O)C(C)(C)C)[nH]c2=O)cc(Cl)c1OC	28.2%	29.6%
O=C(COC(=O)c1ccccc1-c1ccc(C(F)(F)F)cc1)c1cccc([N+](=O)[O-])c1	10µM*	8.91µM*
COc1ccc(OCCn2cc(C(C)=O)c3ccccc32)cc1	25.1µM*	?
CC(C)c1ccc(C(=O)Cn2cnc3c2c(=O)n(C)c(=O)n3C)c(C(C)C)c1	10µM*	10µM*
Cn1nc(CC(=O)Nc2ccc(Cl)cc2)c2ccccc2c1=O	?	2.82µM*
CCC(C)NC(=O)c1ccc(N(C)C2CCCCC2)cc1 (configuration not stated)	205.0%	-3.0%[1.06 µM]
Cn1c(=O)c2c(ncn2CC(=O)Nc2nc(-c3cccc4ccccc34)cs2)n(C)c1=O	130.3%	-7.4%
O=C(Nc1ccccn1)c1ccc(C2SCCCS2)cc1	12.6µM*	22.5%
CCCCOc1ccc(C(=O)Nc2ccc3c(c2)N(C(C)=O)CCC3)cc1	1.26µM*	-11.9%
N#CCSc1ccccc1C(=O)O	14.0%	-4.8%
O=C(Nc1cccc(S(=O)(=O)N2CCCCC2)c1)c1ccc(OCc2cn3ccccc3n2)cc1	0.0%	0.0%
Cc1cccc(-c2noc(-c3ccccc3Br)n2)c1	0.0%	6.6%
CC(=O)c1c(C)[nH]c(C(=O)OC(C)c2nnc(-c3cccc(C)c3)o2)c1C (configuration not stated)	-26.7%	0.0%
Nc1nc(Cl)nc(Nc2cccc(F)c2)c1[N+](=O)[O-]	10.0%	12.6%
COCCCNC(=O)CN(C)C(=O)c1cc2ccccc2n1C	-8.6%	-16.9%
CCOc1ccc(C(=O)c2ccc(Cl)cc2)cc1	41.6%	19.5%

Screening data (PubChem BioAssay)
